In all, about 39,000 sequences were measured (“fluorescence intensity (a.u.)”: median about 4,300, highest 2% from about 39,000 on). The full list was thinned out, with the highest values kept by preference.

Experimental findings from publication PMC7819943, “Rice protein-binding microarrays: a tool to detect cis-acting elements near promoter regions in rice” are described below.

The assay has as its target T1, OsSMF1 (Oryza sativa, UniProt Q6ZLB0 1-436).
T1 sequence: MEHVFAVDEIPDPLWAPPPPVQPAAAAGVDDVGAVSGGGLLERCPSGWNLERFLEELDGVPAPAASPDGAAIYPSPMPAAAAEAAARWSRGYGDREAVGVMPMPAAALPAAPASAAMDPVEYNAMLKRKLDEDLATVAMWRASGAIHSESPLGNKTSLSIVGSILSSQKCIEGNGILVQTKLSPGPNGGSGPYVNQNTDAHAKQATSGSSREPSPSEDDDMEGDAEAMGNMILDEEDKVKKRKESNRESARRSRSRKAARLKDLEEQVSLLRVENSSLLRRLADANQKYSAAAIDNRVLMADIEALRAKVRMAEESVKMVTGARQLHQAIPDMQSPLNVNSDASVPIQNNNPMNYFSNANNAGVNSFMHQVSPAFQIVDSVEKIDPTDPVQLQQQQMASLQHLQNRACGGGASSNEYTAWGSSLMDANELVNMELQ
In words: protein-binding microarray (RPBM); PBS, 2% BSA, 51.3 ng/ul salmon testes DNA, 50 uM zinc acetate, 200 nM TF, 25 C, 1 h; high values mean tight binding. The following applies: protein: recombinant; tags: N-terminal polyhistidine and DsRed monomer fusion (pET32a); chain copies: 2; label: CyDye5-dUTP incorporated in the synthesized complementary strand; 3' TTTTT single-stranded linker to array surface; dsDNA, one strand shown. Put shortly:
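Binding signal is defined as the fluorescence intensity of each feature in arbitrary units, read on an Axon 4000B scanner. Transcription factors with N-terminal polyhistidine and DsRed fusions came from E. coli BL21-CodonPlus and were purified on Ni–NTA. They were incubated at 200 nM for 1 h at 25 °C on a custom Agilent array that had been made double-stranded with Cy5-dUTP, with 50 µM zinc acetate present, and the array was washed.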
Regarding “AAGAGGGAGGGGAGGGTTCGCGAACCAGTAGAAAACGGCTCGGAGTCACCTAGTGCAG”, the binding signal is 3390 fluorescence intensity (a.u.).
Regarding “TGCAAGCAGCAAGCGTGTCACTACGTTTACATGACATGCACGGAGTCACCTAGTGCAG”, the binding signal was 47600 fluorescence intensity (a.u.).
Regarding “AAAACACAGGAATGGTCGTTTGATTGGAGCGCAGGAGAAACGGAGTCACCTAGTGCAG”, the binding signal was 64900 fluorescence intensity (a.u.).
Turning to “CAGACGGATTATGTAATTTGTTTTATTATTAATTAGTCTACGGAGTCACCTAGTGCAG”, the binding signal was 3890 fluorescence intensity (a.u.).
With “ATACTTCCATTTGTGCCATACATTTTGTCATTTCGACCTGCGGAGTCACCTAGTGCAG”, the binding signal is 3330 fluorescence intensity (a.u.).
As to “AGCCAAAGCATTTGCCATCCGATGAGGGCGTACTATTAAACGGAGTCACCTAGTGCAG”, the binding signal was 28000 fluorescence intensity (a.u.).
As for “TTCACATCGTTGCAATAAATAATTATACCACTACTTCATACGGAGTCACCTAGTGCAG”, the binding signal was 24800 fluorescence intensity (a.u.).
As to “GCGAAGCAACATGCTGCTGCTCAAGAGGAGGAAGATGGTGCGGAGTCACCTAGTGCAG”, the binding signal is 3350 fluorescence intensity (a.u.).
“CATTCTCCTTCTCTCTCGTACGGCTAGAGGTTGAAGACGACGGAGTCACCTAGTGCAG”: the binding signal was 3760 fluorescence intensity (a.u.).
Consider “AGTCTCAGATCTACTTGCGGCGGCGAAGGCTCGGGAGGGGCGGAGTCACCTAGTGCAG”, for which the binding signal was 3530 fluorescence intensity (a.u.).
As to “AACAATAACAAGATTAAAATAAACTTCACACGTTGTAATGCGGAGTCACCTAGTGCAG”, the binding signal was 3160 fluorescence intensity (a.u.).
For “GAGCCACGGTGGAAGGGTATAATCGTAATTTCGCGTATGGCGGAGTCACCTAGTGCAG”, the binding signal was 3370 fluorescence intensity (a.u.).
On to “TCTCGCTTAATGTTTTCTTTACACATACGATGCTTTAGATCGGAGTCACCTAGTGCAG”, for which the binding signal was 3790 fluorescence intensity (a.u.).
For the sequence “GATCACTGTACTGTACAGAGGCTAGCTCTAGCTAGGTAGCCGGAGTCACCTAGTGCAG”, the binding signal was 26000 fluorescence intensity (a.u.).
Take “TTTCAAAATATTCAGTTTGAGAATATGTAAATCTTATGGGCGGAGTCACCTAGTGCAG”: the binding signal was 20100 fluorescence intensity (a.u.).
On to “AAGCCTAAAACCTCCCCATCCACGTCACCCATCCTCCTCCCGGAGTCACCTAGTGCAG”, for which the binding signal is 22300 fluorescence intensity (a.u.).
As for “CGCTCATGAAGCTCCTTCCCTACGCGCGCTCGCCGAATCGCGGAGTCACCTAGTGCAG”, the binding signal is 44000 fluorescence intensity (a.u.).
In the case of “TCTTTAGTCCCGGTTCCTATTTAAACCGGGATTATTGTGGCGGAGTCACCTAGTGCAG”, the binding signal was 47900 fluorescence intensity (a.u.).
In the case of “CTATGTTTTACACTTACACTCCTATCAAAATCCTACGTTTCGGAGTCACCTAGTGCAG”, the binding signal was 22600 fluorescence intensity (a.u.).
Take “CCAAAATCAGATATCTTAGGATTCATATCGATGTCCAACACGGAGTCACCTAGTGCAG”: the binding signal was 19200 fluorescence intensity (a.u.).
Take “AAGCACTCCAAACTGCAACGATTATATCAATAAAATAAAACGGAGTCACCTAGTGCAG”: the binding signal is 39000 fluorescence intensity (a.u.).
The value for “CGTTGCGCACGTACAGCTCACGCTCAAGTCGTACACATTACGGAGTCACCTAGTGCAG” was 3840 fluorescence intensity (a.u.); that for “GCTCGCCTTTTATCGCAGCCAAAGCCATGAAATTTCCCCACGGAGTCACCTAGTGCAG” was 27500 fluorescence intensity (a.u.); that for “CTAAAACAGGCGAGTAGGATATACTACCTTCAATTATATTCGGAGTCACCTAGTGCAG” was 40600 fluorescence intensity (a.u.).
Take “GCGGTTTATGTACACGTCAGCATTTTGCTTCCTTCCTTCCCGGAGTCACCTAGTGCAG”: the binding signal was 47800 fluorescence intensity (a.u.).
With “TGTTTGGACATATGCATGGAGCATTAAATGTGGATGAAAACGGAGTCACCTAGTGCAG”, the binding signal is 4350 fluorescence intensity (a.u.).
The value for “TCGATTCATTCGTTCCTTGGGTCGTGTCAGCATGGCCCATCGGAGTCACCTAGTGCAG” was 11100 fluorescence intensity (a.u.); that for “GCGCCGCGGTGGAGGCGAGTGGGCGACACGTGGGAAGTGGCGGAGTCACCTAGTGCAG” was 6610 fluorescence intensity (a.u.).
As for “TGTGGAGTCCACGTGGGACTTAGCCGCCACATCAATAAAACGGAGTCACCTAGTGCAG”, the binding signal is 9160 fluorescence intensity (a.u.).
As for “GAGCGAGGCGAGGGTGGGGAGGCGGAGGAGGATGTCCAGGCGGAGTCACCTAGTGCAG”, the binding signal was 4580 fluorescence intensity (a.u.).
Then “AGTGAAGTCACAAGGAAGTGACGAGGATGAGGACGAGGAGCGGAGTCACCTAGTGCAG”, with 28700 fluorescence intensity (a.u.); and “TTGTGGTACGATACTAGTACTACTAGTAGACTAGTAGCAGCGGAGTCACCTAGTGCAG”, with 3260 fluorescence intensity (a.u.); and “GCGGGCGCACGGGTGGGTGGTGTTCTGGGGCGGAGGCAGCCGGAGTCACCTAGTGCAG”, with 3310 fluorescence intensity (a.u.).
Then “CTATAATTTAAACATGTAAAGTTTACGTGTATATAAATTTCGGAGTCACCTAGTGCAG”, with 3160 fluorescence intensity (a.u.).
Turning to “CCGTCTTTTCTTTCTTCACGCCAGCGTCGCCGTGGTCAAGCGGAGTCACCTAGTGCAG”, the binding signal is 3650 fluorescence intensity (a.u.).
With “TGACTCAGTATCGATCTGACGTGGCGCTTACGTGGCAATTCGGAGTCACCTAGTGCAG”, the binding signal was 48000 fluorescence intensity (a.u.).
As for “GAACGGTAGAATGATTATTGCTCCTTCAGTTTTCGAGTAACGGAGTCACCTAGTGCAG”, the binding signal is 3320 fluorescence intensity (a.u.).
As for “CTCCAGCAGCTGCTCGCTCGTCATCACCGCGATGCTGCCGCGGAGTCACCTAGTGCAG”, the binding signal is 3490 fluorescence intensity (a.u.).
On to “AACCGAATCCAATCGAGCTCAGGACGAGGCGGAGGAGGAGCGGAGTCACCTAGTGCAG”, for which the binding signal is 42900 fluorescence intensity (a.u.).
Consider “ACCGGGTCGCGCGCGTCGTTGAAACGTCACACCTAGCTAACGGAGTCACCTAGTGCAG”, for which the binding signal is 4280 fluorescence intensity (a.u.).
On to “CACCCGCCGCTGCTCTGCCTACTCGCCGGCCACCTCCTCACGGAGTCACCTAGTGCAG”, for which the binding signal was 3720 fluorescence intensity (a.u.).
In the case of “GCTCCTCACCCGCCGTGAACCCAACCCACATCCGCTGACGCGGAGTCACCTAGTGCAG”, the binding signal was 3300 fluorescence intensity (a.u.).
